Measured values from PubChem BioAssay (EPA / NIEHS).
Results filed as inconclusive are left out. Activity calls are given as the source filed them. How the source made its calls: active means hit-call score of the fitted dose curve at least 0.9, where 1 is the maximum; inconclusive means response in the unintended direction; inactive means score below 0.9.

What was measured:
[1] = molecular target: guinea pig Bradykinin Receptor B2 (BK2), BDKRB2 (gene 100135486) (UniProt O70526); assay: NVS_GPCR_gBK2: NovaScreen (NVS) G Protein-Coupled Receptor Assay for guinea pig Bradykinin Receptor B2 (BK2) (AID 2283292)
Summary of the method: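 Guinea pig ileum membrane preparation incubated 1 h with radioligand and test chemical; bound counts measured after filtration. Primary duplicate screening at 25 uM, then singleton concentration series with a 50 uM top dose; DMSO as baseline.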

[2] = molecular target: mouse Cholecystokinin, CCK2 Receptor (CCKB), Cckbr (gene 12426) (UniProt P56481); assay: NVS_GPCR_mCKKBCentral: NovaScreen (NVS) G Protein-Coupled Receptor Assay for mouse Cholecystokinin, CCK2 Receptor (CCKB) (AID 2283293)
Summary of the method: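 Mouse forebrain membrane preparation incubated 2 h with chemical and radioligand; bound radioactivity counted after filtration. Single-concentration duplicate screen at 25 uM, then concentration series to 50 uM max for hits, DMSO as baseline.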

Chain of mouse Cholecystokinin, CCK2 Receptor (CCKB), Cckbr (gene 12426) (P56481 whole entry, looked up): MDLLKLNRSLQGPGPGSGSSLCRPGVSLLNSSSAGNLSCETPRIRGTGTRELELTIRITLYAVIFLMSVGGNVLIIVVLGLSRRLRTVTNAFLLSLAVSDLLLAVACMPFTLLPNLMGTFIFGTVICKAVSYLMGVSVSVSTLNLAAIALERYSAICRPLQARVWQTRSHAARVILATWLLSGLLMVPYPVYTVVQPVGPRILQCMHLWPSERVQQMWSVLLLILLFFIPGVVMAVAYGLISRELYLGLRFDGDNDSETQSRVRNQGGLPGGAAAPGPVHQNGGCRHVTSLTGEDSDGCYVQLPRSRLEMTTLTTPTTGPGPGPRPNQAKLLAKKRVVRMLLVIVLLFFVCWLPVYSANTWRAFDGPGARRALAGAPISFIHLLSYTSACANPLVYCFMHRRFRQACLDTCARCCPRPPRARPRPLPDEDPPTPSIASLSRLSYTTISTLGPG
Chain of guinea pig Bradykinin Receptor B2 (BK2), BDKRB2 (gene 100135486) (O70526 whole entry, looked up): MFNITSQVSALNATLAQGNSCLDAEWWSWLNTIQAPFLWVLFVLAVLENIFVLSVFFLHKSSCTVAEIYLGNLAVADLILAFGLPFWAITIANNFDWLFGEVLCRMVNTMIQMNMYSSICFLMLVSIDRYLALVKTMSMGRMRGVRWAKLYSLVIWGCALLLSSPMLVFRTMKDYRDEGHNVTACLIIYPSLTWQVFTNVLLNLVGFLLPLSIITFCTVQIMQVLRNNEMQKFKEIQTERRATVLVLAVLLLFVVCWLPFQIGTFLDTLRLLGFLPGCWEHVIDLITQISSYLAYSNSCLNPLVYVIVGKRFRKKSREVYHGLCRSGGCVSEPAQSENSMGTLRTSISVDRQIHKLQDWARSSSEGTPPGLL

Row | Structure (SMILES) | outcome [1] | AC50 [2]
1 | Cc1cn([C@H]2C=C[C@@H](CO)O2)c(=O)[nH]c1=O | inactive | 
2 | CCN(CC)CCOc1ccc(C(=C(Cl)c2ccccc2)c2ccccc2)cc1 | inactive | 
3 | CCC(C)N(C)C(=O)c1cc2ccccc2c(-c2ccccc2Cl)n1 (centres undefined) |  | 2.61 µM (active)
4 | CCCCc1nc2cccnc2n1Cc1ccc(-c2ccccc2-c2nnn[nH]2)cc1 |  | 15.4 µM (active)
